# Source: PubChem BioAssay
# MBNL1 CUG block: blocks human MBNL1 binding to CUG repeat RNA; Q9NR56; TR-FRET MBNL1-His/biotin-(CUG)12 binding, 665/545 ratio; Potency, µM (titrated, usually from 57.5 µM), usual class: inhibitors; hit rate 0.036% among 280,000; AID 2675; active = well fitted inhibition curve with a large enough effect in the signal ratio, with a control signal flat, not every such curve was filed as active; inconclusive = small, poorly fitted or top-dose-only effect, or effect the other way, or a change in a side signal; inactive = no such curve, though single readings can be large or run the other way; the % refers to the signal ratio
#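 Compounds (final 92 nM to 58 uM) are added to His-tagged MBNL1 and biotin-(CUG)12, then terbium anti-His antibody and streptavidin-XL665 (5 nM final). After 60 min at room temperature, the 665/545 nm ratio is read.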
# Six1-Eya2 inh: Six1/Eya2 interaction inhibition; hit rate 0.56% among 360,000; activity change, % (test concentration not listed); AID 651725; Q15475+O00167; AlphaScreen GST-Six1/His-Eya2 binding, biochemical; hits give low values; in the data active = activity change below about -65%; inconclusive = mostly about -30% to -63%
#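 Compounds are tested against tagged Six1 and Eya2 proteins bridged by glutathione donor and nickel acceptor beads; after a one-hour incubation at 37 °C without light, AlphaScreen emission is recorded.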
# CBFb-RUNX1 inh: CBF-beta/RUNX1 interaction disruption. Q01196+Q13951. AlphaScreen CBFb-His/RUNX1-biotin binding, biochemical. Potency, µM (doses to about 59.8 µM), most hits filed as inhibitors. 230,000 tested, under 10 active
# Target sequence (Q01196 whole entry, looked up): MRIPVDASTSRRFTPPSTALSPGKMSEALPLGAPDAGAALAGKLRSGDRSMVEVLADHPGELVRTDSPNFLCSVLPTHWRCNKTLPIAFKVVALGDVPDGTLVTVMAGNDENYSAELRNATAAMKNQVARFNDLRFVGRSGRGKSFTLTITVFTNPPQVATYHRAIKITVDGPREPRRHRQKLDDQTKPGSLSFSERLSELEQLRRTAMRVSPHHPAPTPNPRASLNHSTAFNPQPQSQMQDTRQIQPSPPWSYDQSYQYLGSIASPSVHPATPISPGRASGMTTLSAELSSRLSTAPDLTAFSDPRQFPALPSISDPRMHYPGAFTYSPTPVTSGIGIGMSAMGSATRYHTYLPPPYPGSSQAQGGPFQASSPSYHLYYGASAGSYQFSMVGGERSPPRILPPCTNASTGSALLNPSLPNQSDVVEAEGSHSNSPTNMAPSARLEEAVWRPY
# Target sequence (Q13951 whole entry, looked up): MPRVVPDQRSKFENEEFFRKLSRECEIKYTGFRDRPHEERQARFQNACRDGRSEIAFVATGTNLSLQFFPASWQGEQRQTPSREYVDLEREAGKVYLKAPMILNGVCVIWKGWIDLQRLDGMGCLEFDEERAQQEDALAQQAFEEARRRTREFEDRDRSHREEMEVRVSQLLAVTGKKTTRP
#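 Compounds were screened at multiple concentrations against a preformed CBF-beta(His)/RUNX1(biotin) complex (30 nM of each) for 15 min at room temperature, followed by 90 min with nickel and streptavidin beads and AlphaScreen reading.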
# CtBP-E1A blk: inhibitors of CtBP/E1A interaction; AlphaScreen GST-E1A/His-CtBP binding, 1536-well; hits give low values; activity change, % (concentration not given with the values); hit rate 0.49% among 340,000; AID 651724; in the data active = activity change below about -65%; inconclusive = mostly about -30% to -63%
#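 Protein mix (5X: 125 nM each GST-E1A, His-CtBP) was incubated with pinned compound 2 h at 37 deg C in dark, in 50 mM Tris pH 8.0 buffer with 300 mM NaCl. Glutathione donor and nickel acceptor beads followed; AlphaScreen signal read after 1 h.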
# Gal4-VP16 FLuc: inhibits Gal4-VP16 luciferase reporter, ROR gamma counter-screen; Potency, µM (highest dose often 53.6 µM), most hits filed as inhibitors; hit rate 3.5% among 310,000; Drosophila S2 Gal4-VP16 UAS-luciferase, luminescence, 20 h;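 note: Gal4-VP16 expression switched on by copper sulfate through the metallothionein promoter; nearly all actives have a fitted effect of over 50% in size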
# RORgamma inh: inhibitors of mouse ROR gamma transcriptional activity; P51450; Drosophila S2 Gal4-RORgamma UAS-luciferase reporter, 20 h; Potency, µM (doses to about 53.6 µM), hits mostly inhibitors; hit rate 5.4% among 310,000; AID 2551; note: nearly all actives have a fitted effect of over 60% in size
#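 Stable Schneider cell line, Gal4 DNA-binding domain fused to ROR gamma, UAS-luciferase. Cmpd 1 hr RT → CuSO4 700 uM final → 20 hr RT → luciferase reagent 10 min → luminescence.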
# A number is an active result; - = inactive; ? = inconclusive; . = not tested or not shown; [ ] = remark or other dose. Compounds with a hit are over-represented: about 5.5% of the library has one in this group of screens. Unless noted, calls come from the whole dose curve; as a rule, active = well fitted curve in the direction sought with a large enough effect; inconclusive = small, poorly fitted or top-dose-only effect, or another doubt; inactive = no such curve, though single readings can be large; an effect the other way counts as inactive or inconclusive.
SMILES,MBNL1 CUG block,Six1-Eya2 inh,CBFb-RUNX1 inh,CtBP-E1A blk,Gal4-VP16 FLuc,RORgamma inh
Cc1ccc(OCc2nc(-c3ccc(Cl)cc3)n[nH]2)cc1,-,-,-,-,-,-
CCNc1nc(NCC)nc(N(CC)C(N)=S)n1,-,-,-,-,?,5µM
CN(CCO)c1cc(Sc2nc3ccccc3s2)c2nonc2c1[N+](=O)[O-],?,-,-,-,13µM,11µM
COCCNC(=S)N/N=C(\C)c1ccc(OC(F)F)cc1,-,-,-,-,7.94µM,2.24µM
Cc1ccc(-c2cc(-c3ccccc3Cl)[nH]n2)c(O)c1,-,-,-,-,?,?
CC1CCCN(CCCNC(=O)c2nn(C)c3c2CS(=O)(=O)c2ccccc2-3)C1 (configuration not stated),-,-,.,.,-,-
CCOc1ccc2c(c1)C(N(CCN1CCOCC1)C(=S)Nc1ccccc1OC)CC(C)(C)O2 (configuration not stated),-,-,-,.,?,16µM
O=c1cc(Br)c(O)c(Br)cc1Br,.,-,.,-,.,.
COc1ccc(C(=O)N/N=C(\N)c2cc3ccccc3oc2=O)cc1,?,-,.,-,?,0.89µM
N=c1c(-c2nc3ccccc3[nH]2)cc(C(=O)c2ccco2)nn1-c1ccccc1,?,-,?,-,5µM,2.8µM
Cc1oc(-c2ccc(Cl)cc2)nc1CS(=O)CC(=O)NCc1ccccc1 (configuration not stated),-,-,.,-,-,-
CC(=O)OCC(=O)Nc1ccccc1OC(F)F,-,-,-,-,-,-
O=C(Nc1nnc(-c2ccc(Br)cc2)o1)c1cccc(N2C(=O)CCC2=O)c1,.,?,.,-,.,.
CCCn1nnnc1NC(=O)c1ccc2ccccc2c1,.,-,?,-,1µM,1.58µM
COc1ccccc1-c1n[nH]c(=S)n1Cc1ccccc1,-,-,.,-,?,?
COc1ccc(NC(=S)NCCC2=CCCCC2)cc1OC,-,-,-,-,13µM,2.5µM
Cc1ccc(CNC(=O)CCNS(=O)(=O)c2ccc3c(c2)c(=O)n(C)c(=O)n3C)cc1,-,-,-,-,-,-
Cc1noc(C)c1C(=O)N1CCC[C@@]2(CCN(c3ncccn3)C2)C1,.,.,.,.,-,-
COc1ccc(C2=N[C@@H](C(C)C)CO2)cc1,.,.,-,.,-,-
O=C(c1cc(COc2ccc(F)cc2F)on1)N1CCN(C2CCCC2)C(=O)C1,-,-,.,-,-,-
N#CC1=C(N)C2=CCCC[C@H]2[C@H](c2ccc(Br)cc2)C1(C#N)C#N,-,-,-,-,5µM,?
CCN1CCCc2cc(CN(CCN3CCOCC3)C(=S)Nc3ccccc3OC)ccc21,-,?,-,.,-,10µM
Cc1cc(C)nc(NC(=S)NC(=O)c2ccccc2)n1,-,-,.,-,?,?
CCN(CC)CCOC(=O)c1ccc(NC(=O)CCCN2C(=O)/C(=C\c3cccs3)SC2=S)cc1,?,?,.,?,11.2µM,11.2µM
COc1ccc(/C=C/C(=O)C2CC2)cc1COc1cccc(C)c1C,-,-,-,-,-,-
SMILES,MBNL1 CUG block,Six1-Eya2 inh,CBFb-RUNX1 inh,CtBP-E1A blk,Gal4-VP16 FLuc,RORgamma inh
Cc1nc(NN)c2c3c(sc2n1)COC(C)(C)C3,-,-,.,-,-,12.6µM
Cc1ccc(NC(=O)c2cncc(Br)c2)cc1S(=O)(=O)N(C)C,-,-,-,-,-,-
COCCn1c(=S)[nH]c2sc3c(c2c1=O)CCCC3,-,-,.,-,2.2µM,4µM
O=C(COC(=O)c1ccc(NS(=O)(=O)c2cccs2)cc1)NCc1ccco1,-,?,?,-,-,22µM
Cc1ccc(-c2nc(-c3ccccn3)no2)cc1[N+](=O)[O-],?,-,-,-,6.31µM,10µM
CCOc1ccc(/C=N/NC(=O)c2ccc(F)cc2)cc1CN1CC2CC(C1)c1cccc(=O)n1C2 (configuration not stated),.,-,.,-,.,.
COc1c(C)cccc1C(=O)NCCCNC(=O)c1ccc(C)nc1,-,-,.,-,-,-
COc1ccc(-c2nc3c(c4c2C[C@H](c2ccccc2)OC4)CN(S(=O)(=O)c2ccc(C)cc2)CC3)c(C)c1,.,.,-[13.1 µM],.,.,.
CC(=O)c1cc(NC(=O)c2cccc(C(F)(F)F)c2)c(=O)oc1C,-,-,-,.,7.1µM,3.2µM
COc1ccc(-c2cc3ccc(OC(C)C(=O)O)cc3oc2=O)cc1 (configuration not stated),?,-,.,-,-,-
COc1ccc2c(c1)CCc1c(C(=O)Nc3ccc(OC)c(OC)c3)noc1-2,-,-,-,-,?,1.41µM
O=C(NC(=S)N1CCN(c2ccc([N+](=O)[O-])cc2)CC1)c1ccco1,-,-,-,-,1.41µM,0.708µM
Cn1c(/C(C#N)=C(\O)c2ccc(S(=O)(=O)N3CCCCC3)cc2)nc2ccccc21,-,-,-,-,10µM,4.5µM
Nc1ccc(C(=O)N2N=C(c3ccc(F)cc3)CC2(O)C(F)(F)F)cc1 (configuration not stated),-,-,.,-,-,?
CC1=NN(C(N)=S)C(=O)C1N=Nc1ccc(F)cc1 (configuration not stated),?,-,.,.,1.26µM,1µM
CCOc1ccccc1OCCCC(=O)NNC(=O)c1nn(C)c(=O)c2ccccc12,.,-,.,-,.,.
O=C(NNC(=O)c1c(O)c2ccccc2[nH]c1=O)c1ccccc1Br,-,-75,.,?,-,-
CCNC(=O)C1CCCN(C(=O)C(c2ccccc2)c2ccccc2)CC1 (configuration not stated),.,-,.,-,.,.
Cc1ccc(OCc2nnc(SCc3nc4ccccc4[nH]3)n2Cc2ccco2)cc1,-,-,-,-,?,?
COc1cc(N/N=C/c2ccc(N(C)C)cc2)ncn1,-,-,-,.,?,?
CN(C(=O)CNc1ccccc1Cl)C1CCS(=O)(=O)C1 (configuration not stated),.,-,.,-,.,.
COc1ccccc1-c1cc(NC(C)=O)c2ncc(-c3cccc(C(C)=O)c3)n2c1,.,-,.,-,.,.
Cn1c(=O)c2cc(S(=O)(=O)NCCC(=O)NCc3ccccc3Cl)ccc2n(C)c1=O,-,-69,-,-81,-,-
O=C(Nc1cccc2c1CCCC2)c1cc(C2CCCCN2C(=O)c2cccs2)on1 (configuration not stated),.,-,.,-,.,.
Cn1[nH]c(-c2ccccc2)c(/C=N/O)c1=O,-,-,-,-,0.891µM,3.55µM
CCC1(C)NC(=O)N(CC(=O)NCC(=O)Nc2c(C)cc(C)cc2C)C1=O (configuration not stated),.,-,.,.,.,.
COc1ccc(CNC(=S)Nc2ccccc2)cc1,-,-,.,-,10µM,7.08µM
Cc1nn(CCC(=O)NNC(=S)NCC(C)C)c(C)c1Br,-,-,-,-,1.41µM,0.708µM
